In all, about 360,000 compounds went through this assay and about 17,000 (4.7%) were called active. Inconclusive results (about 5%) are left out. The full list was thinned out, with actives kept by preference. Unmarked numbers belong to inactive results. Cut-off read from the data, not from the text of the source: active = activity change below about -50%; inconclusive = mostly about -30% to -49%; inactive = weaker than that.
Assay: qHTS for Inhibitors of Inflammasome Signaling: IL-1-beta AlphaLISA Primary Screen
Details: THP-1 LPS/ATP IL-1B secretion, 16 h; at 57.5 µM, active compounds read low
Excerpt: Inflammasomes are a set of intracellular multi-protein complexes that enable autocatalytic activation of inflammatory caspases and drive the innate immune response to counter harmful agents. […] A qHTS assay, based on AlphaLISA technology, was developed to screen the Molecular Libraries Small Molecule Repository (MLSMR) to look for novel inflammasome inhibitors. The assay detects IL-1B using AlphaLISA anti-IL-1B acceptor and donor beads. A decreased emission signal, indicating reduced IL-1B secretion, is the desired outcome for this assay. NIH Chemical Genomics Center [NCGC] NIH Molecular Libraries Probe Centers Network [MLPCN] MLPCN Grant: MH095513 Assay Provider: Shyam Biswal Ph.D., Johns Hopkins University Immunity. 2012 Jul 27;37(1):85-95. PMID: 22819042 [2] Curr Pharm Des. 2012;18(16):2320-8. PMID: 22390695
Three microliters containing 3000 THP-1 cells were dispensed into the wells of solid, white, tissue culture treated Greiner 1,536-well plates. Library compounds and positive control, Glyburide, were pin-transferred (23 nL) by a Kalypsys pin-tool equipped with a 1,536-pin array, resulting in final compound concentration ranges of 2.5 nM to 57.5 uM. After 1 hr of cell culture incubation (37 °C, 5% CO2), 1 microL of 1 microg/mL lipopolysaccharide (250 ng/mL, final) and 5 mM ATP (1.25 mM, final) were added to stimulate the cells. After 16 hr of cell culture incubation with the compounds, 1.5 uL of anti-IL-1B acceptor beads (6 ug/mL, final) and biotinylated antibody (0.6 nM, final) were added to the plate, followed by a 1 hr incubation at ambient temperature. To detect the secreted IL-1B, 1.5 uL of AlphaLISA SA-Donor beads (24 ug/mL, final) were added, followed by 30 min of incubation in the dark at ambient temperature. The AlphaLISA signal was read by a PerkinElmer EnVision plate reader with an ultrasensitive luminescence detector and 1536 Plate HTS AlphaScreen aperture (excitation of 680nm and emission of 615nm).
% is set by controls: 0 for no effect and ±100 for the full control effect.

Structure (SMILES)	activity change
COc1ccc(Nc2cc(=O)oc3ccccc23)cc1	34.3%
COc1ccc(OC)c(C(=O)c2ccc(C(=O)N3CCN(Cc4csc(C)n4)CC3)cc2)c1	27.4%
CC(C)=C1SC(N2CCN(c3ccc(C)c(Cl)c3)CC2)=NC1=O	25.2%
CCOC(=O)C1(C)CCCN(C(=O)c2ccc(F)c(Cl)c2)C1 (centres undefined)	7.31%
CCOC(=O)Cc1csc(SCC(=O)Nc2ccc(C)cc2F)n1	21%
O=C1CC(c2ccccc2)=NN1c1ccc([N+](=O)[O-])cc1	-62.7% (active)
CC(C)(C)OC(=O)N1CCC(NC(=O)c2[nH]cnc2C(=O)N[C@@H](Cc2ccccc2)C(=O)OCc2ccccc2)CC1	-58% (active)
COCCNc1ncnc2c1ncn2[C@H]1CN(Cc2ccc(OC)cc2)C[C@@H](CO)O1	-0.989%
CC(NC(=O)c1ccccc1)C(=O)OCC(=O)Nc1cccc(S(=O)(=O)N2CCCC2)c1 (centres undefined)	-0.602%
Cc1noc(C)c1C(=O)N1CCC1(C)C(=O)NS(=O)(=O)c1ccc(C#N)cc1 (centres undefined)	-5.56%
CC(C[N+](C)(C)C)OC(N)=O (centres undefined)	8.81%
CCCCCCNC(=O)O[C@]12C[C@@H](C(=O)OC)[C@@H](C(=O)OC)C[C@@]1(O)CN(S(=O)(=O)c1ccc(C)cc1)C2	11.6%
CC1CCN(C(=O)CSc2nnc(-c3ccco3)n2N)CC1	3.36%
CC(OC(=O)c1ccc(NC(=O)CC#N)cc1)C(=O)Nc1ccc(S(=O)(=O)N2CCCC2)cc1 (centres undefined)	-25.9%
O=C(CN1C(=O)NC2(CCCCC2)C1=O)NCCc1c[nH]c2ccccc12	0%
COc1cc(C=O)c(Br)cc1OCC(=O)NCc1ccccc1	-25.7%
CNC(=O)c1ccsc1NC(=O)c1ccc(S(=O)(=O)N2CCc3ccccc32)cc1	-11.5%
Cc1cccc(C(=O)N2CCN(S(=O)(=O)N3CCCCC3)CC2)c1	0%
COc1cc(/C=N/NC(=O)Cc2ccccc2)cc(OC)c1OC	11.4%
COc1cccc(-c2cc3nc(NCCOc4ccccc4Cl)n(C)c(=O)c3s2)c1	33.6%
CC(C)(C)CC(=O)Nc1nnc(SCC(=O)NCc2cccs2)s1	-5.2%
CNS(=O)(=O)c1ccc(NC(=O)Nc2ccc3c(c2)OCO3)cc1	-52.3% (active)

Structure (SMILES)	activity change
COc1ccc(-c2csc(Nc3ccc(O)cc3)n2)cc1	-79.3% (active)
COCCNC(=O)/C(C#N)=C/c1cccc(OCc2ccccc2)c1	-8.24%
O=C(C1=C[C@H](c2coc3ccccc3c2=O)C[C@H](OCc2ccc(CO)cc2)O1)N1CCN(Cc2ccccc2)CC1	-63.5% (active)
Cc1ccc2c(N)c(C(=O)c3ccccc3)sc2n1	-69.1% (active)
O=C1/C(=C\c2ccc([N+](=O)[O-])cc2)CS(=O)(=O)C/C1=C/c1ccc([N+](=O)[O-])cc1	-99.9% (active)
C#CCOc1ccc(/C=C2/C(=O)NN(c3ccccc3)C2=O)cc1OC	11.3%
Cc1ccccc1C(OCC(O)CN1CCCCC1CCO)c1ccccc1 (centres undefined)	-10.1%
Cc1cccc2cc(CN(Cc3nnnn3Cc3ccccc3)C3CCCC3)c(=O)[nH]c12	-64.3% (active)
Cc1ccc(C)c(NC(=S)NNC(=O)c2csc(C)c2)c1	12.4%
COC(=O)c1ccc2nc(-c3ccc(Cl)cc3)c(Cc3cccc(F)c3)n2c1	58.6%
Cn1cc(CCC(=O)NCc2ccc3c(c2)OCO3)c2ccccc21	0%
c1ccc(Nc2nc(N3CCOCC3)c3ccccc3n2)cc1	-109% (active)
CCC1CCCCN1C(=S)NC(=O)c1ccco1 (centres undefined)	-6.58%
COc1ccc(OCC(O)CNCCNc2nccc(C(F)(F)F)n2)cc1 (centres undefined)	-18.5%
CC1CN(CCOc2ccccc2[N+](=O)[O-])CC(C)O1 (centres undefined)	7.14%
CCOC(=O)c1cnn2c(SC)ncnc12	-22.6%
Clc1ccc(Nc2ccc3ccccc3n2)cc1	-15.6%
CC(C)(C)N1CC(c2nc3ccccc3n2Cc2ccc(F)cc2)CC1=O (centres undefined)	-16.1%
COc1ccc(CNc2ncnc3ccccc23)cc1	-5.53%
Cc1cc(C(=O)NC2CCCc3c2cnn3-c2cccc(C)c2C)c(C)o1 (centres undefined)	-7.02%
COc1ccc(CN2CCN(Cc3cn(C)nc3-c3ccccc3)CC2CCO)c(C)c1C (centres undefined)	-57.9% (active)
C[C@H]1CN([C@@H](C)CO)S(=O)(=O)c2ccc(Br)cc2O[C@H]1CN(C)C(=O)c1cnccn1	7.37%

From PubChem BioAssay AID743279 (National Center for Advancing Translational Sciences (NCATS), 2014)
